Each molecule was assayed against Shiga toxin 2 (Escherichia coli O157:H7) (UniProt P09385+P09386) (assay: E. coli 0.157:H7 Shiga Toxin SOP - stx2 screening assay). Details: 30 µM.
Type: functional
Parameters: scale not given: direction of the effect not stated beside the values
Work on COCCc1noc(CNC2CCc3nc(C(C)C)nn3C2)n1 (stereo not given) yielded a Percent Effect of 9.38%. Work on CC(NC(=O)NCCCn1cccn1)c1ccc2c(c1)NC(=O)CO2 (stereo not given) yielded a Percent Effect of -20.8%. With Fc1ccc(CN2CCO[C@H]3[C@H](OCC4CC4)CC[C@@H]32)cc1 the Percent Effect was 3.83%. With CCc1nnc2n1CCN(C(=O)c1csc(-c3cnn(C)c3)n1)C2 the Percent Effect was -15.8%. CC(C)c1nnc2ccc(N3CCC(C(=O)Nc4nccs4)CC3)nn12 was tested, and the Percent Effect was -32.8%. Work on CCn1nc(CC(C)C)cc1C(=O)NCCCOC yielded a Percent Effect of 11.5%. COCCNc1nc2c(c(NCc3ccncc3)n1)CCNCC2 was tested, and the Percent Effect was -12.3%. In the case of CNC(=O)c1ccc(C2CN(C(=O)COC)CCO2)nc1 (stereo not given), the Percent Effect was 1.8%. In the case of CO[C@@H]1CC[C@H]2[C@H]1OCCN2C(=O)C1=CCCC1, the Percent Effect was -25.5%. For CC1CCN(C(=O)CN(Cc2ccco2)C2CC2)CC1, the Percent Effect was -5.22%. In the case of O=C(c1ccco1)N1CCC2(CCC(=O)N2Cc2cccc(F)c2)CC1, the Percent Effect was -6.58%. Cc1ccc2c(ccn2CCC(=O)NC[C@@H]2CCCN3CCCC[C@H]23)c1 was tested, and the Percent Effect was -5.27%. In the case of O[C@H]1[C@H](n2cc(-c3ccccc3)nn2)c2ccccc2C12CCNCC2, the Percent Effect was -10.9%. O=C(CN1CCOC(Cn2cccn2)C1)NCc1cccs1 (stereo not given) gave a Percent Effect of -9.71%. With CC(C)NC(=O)CS(=O)(=O)Cc1cc(Cl)c2c(c1)OCCO2 the Percent Effect was -1.92%. CC(C)c1noc(CN(Cc2cccs2)C2CC2)n1 showed a Percent Effect of -48.4%. CN(C)C(=O)CO[C@@H]1CC[C@H]2[C@H]1OCCN2C(=O)C1CCOCC1 showed a Percent Effect of -10.1%. Work on COCCc1noc(CN2CCCCC2Cn2cc(C)cn2)n1 (stereo not given) yielded a Percent Effect of 9.7%. Cc1nn(C)c(C)c1CC(=O)N1CCC(N(C)c2cccnn2)CC1 gave a Percent Effect of 27.2%. For O=C(CS(=O)(=O)CC1CCCCC1)NC1CCCCNC1=O (stereo not given), the Percent Effect was -23%. CCN1CCN(c2ccc(CNC(=O)c3ccc(Cl)o3)cn2)CC1 showed a Percent Effect of -41.7%. CN(Cc1ccc(Cl)c(Cl)c1)C(=O)CNC(N)=O was tested, and the Percent Effect was 10.2%. Cc1ccc(SCC(=O)NS(=O)(=O)c2ccc3c(c2)OCCO3)cc1 showed a Percent Effect of 21.2%. CC(C)c1nn(C)c(N(C)C)c1CNCc1cccc(CN(C)C)c1 was tested, and the Percent Effect was 31.8%. Molecule CNc1nc(CNC(=O)Nc2cccc(F)c2C)cs1 has a Percent Effect of 17.1%. N#Cc1ncn(CC(=O)Nc2cc(Cl)ccc2F)n1 gave a Percent Effect of -46.7%. Molecule Cc1ccc(CC(=O)N2CCCC(c3cc(C)[nH]n3)C2)cn1 (stereo not given) has a Percent Effect of -18.6%. With COc1c(C(=O)NCc2cccnc2)nnn1Cc1ccc(C)cc1 the Percent Effect was -4.95%. With CC(C)(C)c1nnc(CN2CCCC2c2noc(C3CC3)n2)o1 (stereo not given) the Percent Effect was 0.0549%. With COCc1cnc2n1CCN(Cc1cccnc1)C2C (stereo not given) the Percent Effect was -10.3%. CC(=O)N1[C@H](Cn2cncn2)C[C@@H]2CN(c3ccc(C)nn3)CC[C@@H]21 was tested, and the Percent Effect was -4.03%. For O=C1CC(c2ccccc2F)c2c(n3ccsc3nc2=O)N1 (stereo not given), the Percent Effect was -23%. CCC(=O)Nc1nnc(CCOc2cccc(OC)c2)s1 gave a Percent Effect of 5.93%. Cc1cccc(N2CCN(C(=O)CN3CCN(CCO)CC3)CC2)c1 gave a Percent Effect of 0.874%. In the case of CN1CC(=O)N(c2cnn(C)c2)CC12CCN(Cc1ccccc1)C2 (stereo not given), the Percent Effect was -5.72%. CCCC1CCCN(Cc2csc(-c3cnn(C)c3)n2)CC1 (stereo not given) showed a Percent Effect of 20.9%. Molecule O=C(CCc1cc(O)no1)N1CCCC(COc2ccc(F)cc2)C1 (stereo not given) has a Percent Effect of -19.8%. O=C(c1ccc2c(c1)COC2)N1CCC(Nc2cccnn2)CC1 gave a Percent Effect of -8.52%. For CSCC[C@H](N)C(=O)NCc1cc2n(n1)CCCN(C(=O)C1CCC1)C2, the Percent Effect was 2.24%. Work on Cc1ccc(CN2CC[C@H]3C[C@@H](c4nc(C5CC5)cs4)O[C@@H]3C2)o1 yielded a Percent Effect of -16.4%.

— ChEMBL document CHEMBL3988442, “University of Dundee, Small-Polar-MMV Screening Library” (2021)
